# Measurements taken from PubChem BioAssay AID2414 (Southern Research Specialized Biocontainment Screening …, 2010).
# Entries with a potency or affinity are not part of this list. Values without a mark were called inactive. No rule for the calls is given here.
# Assay: Vero 76 cell viability after compound exposure – Vero 76 cells, synthesized analogs, cytotoxicity control for West Nile virus antiviral project, SAR follow-up (AID 2414)
# Settings: Vero 76 cells viability, cytotoxicity CC50; series mostly up to 66.6 µM; viability: at the top concentration
row,SMILES,viability
1,O=c1c2cc(Cl)cc(Cl)c2nc2n1CCC2,87.2%
2,OC1c2cc(I)ccc2N=C2CCCN21 (centres undefined),88.9% [at 133 µM]
3,Cc1cccc2nc3n(c(=O)c12)CCC3,99.8%
4,CC(=O)Nc1ccc2nc3n(c(=O)c2c1)CCC3,92.8%
5,O=c1c2cc(I)ccc2nc2n1CCC2,79.2%
6,COc1ccc(-c2csc(N(CCCBr)C(=O)c3ccccc3Cl)n2)cc1,77.1%
7,COc1ccc(Cn2nc(C)cc2OC(=O)c2c(F)cccc2F)cc1,93% [at 133 µM]
8,O=C(CSc1nc2cccc(F)c2c(=O)n1-c1ccccc1)Nc1ccc2c(c1)CCC2,75.7% [at 133 µM]
9,O=c1c2c(F)cccc2nc2n1CCC2,103%
10,Nc1ccc2nc3n(c(=O)c2c1)CCC3,95%
11,COc1ccc(-c2csc(N(C)C(=O)c3ccccc3Cl)n2)cc1,83%
12,O=C(CSc1nc2ccc(F)cc2c(=O)n1-c1ccccc1)Nc1ccc2c(c1)CCC2,90.7% [at 133 µM]
13,Cc1cccc2c(=O)n3c(nc12)CCC3,92.3%
14,COc1ccc(Cn2nc(C)cc2OC(=O)c2ccccc2)cc1,82.1% [at 133 µM]
15,OC1c2c(F)cccc2N=C2CCCN21 (centres undefined),85.5% [at 133 µM]
16,OC1c2cc(Cl)cc(Cl)c2N=C2CCCN21 (centres undefined),83.3% [at 133 µM]
17,COc1ccc(-c2csc(N(Cc3ccccc3)C(=O)c3ccccc3Cl)n2)cc1,85.5%

row,SMILES,viability
1,COc1ccc(Cn2nc(C)cc2OC(=O)c2c(F)ccc(C)c2F)cc1,80.8% [at 133 µM]
2,OC1c2cc(Br)ccc2N=C2CCCCN21 (centres undefined),72.1% [at 133 µM]
3,Cc1cc(OC(=O)c2c(F)cccc2F)n(Cc2ccccc2)n1,100% [at 133 µM]
4,OC1c2c(F)cccc2N=C2CCCCN21 (centres undefined),74.3% [at 133 µM]
5,O=C(CSc1nc2ccccc2c(=O)n1-c1ccc(F)cc1)Nc1ccc2c(c1)OCCO2,81.5%
6,CCCN(C(=O)c1ccccc1Cl)c1nc(-c2ccc(OC)cc2)cs1,77.4%
7,O=c1c2cccc(Cl)c2nc2n1CCC2,81.9%
8,OC1c2c(F)cccc2N=C2CCCCCN21 (centres undefined),76.7% [at 133 µM]
9,O=C(CSc1nc2ccccc2c(=O)n1-c1ccc(F)cc1F)Nc1ccc(N2CCOCC2)cc1,75.9% [at 133 µM]
10,CC1(O)c2cc(Br)ccc2N=C2CCCN21 (centres undefined),92.7%
11,COc1ccccc1NC(=O)CSc1nc2ccccc2c(=O)n1-c1ccc(F)cc1,76.6%
12,CC1CC(C)CN(C(=O)CSc2nc3ccccc3c(=O)n2-c2ccc(F)cc2)C1 (centres undefined),88%
13,COc1ccc(NC(=O)CSc2nc3ccccc3c(=O)n2-c2ccc(F)cc2)cc1,83.6%
14,O=c1c2cc([N+](=O)[O-])ccc2nc2n1CCC2,97.1%
15,Cc1ccc2nc3n(c(=O)c2c1)CCC3,92.2%
16,CCCCN(C(=O)c1ccccc1Cl)c1nc(-c2ccc(OC)cc2)cs1,79.3%
17,O=[N+]([O-])c1ccc2c(c1)C(O)N1CCCC1=N2 (centres undefined),86.3%
